Laboratory results reported in the supplement of paper PMC10849652.
Of roughly 8,800 targets only a part is listed; those with a hit were picked by preference. About 0.5% of all pairs of compound and target were hits. Values without a mark were called inactive.

Columns and labels:
Experiment in all cases: log2 fold change, soluble protein after heating vs DMSO (PISA); higher = thermal stabilisation; K562 lysate, 10 uM; active = over 0.2 and 3.5 SD of the protein, either way, in both replicates (recomputed)
[1] = compound: C1=CC=C(C=C1)[C@H](COC2=CC3=C(C=C2)NC(=O)N3)NC(=O)C4=CC=CN(C4=O)CC5=CC(=C(C=C5)F)F
How it was run: (§1)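 Thermal stability, expressed as log-two fold change relative to solvent controls, is given from duplicates. Crude K562 extract in PBS pH 7.4 with 1 mM MgCl2, at 1 mg/mL protein, was treated with 10 μM compound for 30 min and heated in aliquots for 3 min across 48°C-58°C. After pooling, adjustment to 0.5% NP-40 at 4°C and centrifugation at 21,000xg for 90 min, supernatant protein was measured by TMTpro 16plex LC-MS/MS with channel sums equalised.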

[2] = compound: CC1=C(SC2=C1C(=N[C@H](C3=NN=C(N32)C)CC(=O)N)C4=CC=C(C=C4)Cl)C
How it was run: as §1

[3] = compound: CC1=C2C(=CC=C1)N=C(N(C2=O)C3=CC=CC=C3C)CN4C=NC5=C(N=CN=C54)N
How it was run: as §1

[4] = compound: Cc1sc2c(c1C)C(c1ccc(Cl)cc1)=N[C@@H](CC(=O)OC(C)(C)C)c1nnc(C)n1-2
How it was run: as §1

[5] = compound: c1ccc([C@@H]2C[C@H]2NC2CCNCC2)cc1
How it was run: as §1

NCAPD2 (UniProt Q15021)
log2 fold change [1]: -0.023 | log2 fold change [2]: 0.028 | log2 fold change [3]: 0.026 | log2 fold change [4]: 0.008 | log2 fold change [5]: 0.022

PAK1 (UniProt Q13153)
Sequence of UniProt Q13153 (Q13153 whole entry, looked up): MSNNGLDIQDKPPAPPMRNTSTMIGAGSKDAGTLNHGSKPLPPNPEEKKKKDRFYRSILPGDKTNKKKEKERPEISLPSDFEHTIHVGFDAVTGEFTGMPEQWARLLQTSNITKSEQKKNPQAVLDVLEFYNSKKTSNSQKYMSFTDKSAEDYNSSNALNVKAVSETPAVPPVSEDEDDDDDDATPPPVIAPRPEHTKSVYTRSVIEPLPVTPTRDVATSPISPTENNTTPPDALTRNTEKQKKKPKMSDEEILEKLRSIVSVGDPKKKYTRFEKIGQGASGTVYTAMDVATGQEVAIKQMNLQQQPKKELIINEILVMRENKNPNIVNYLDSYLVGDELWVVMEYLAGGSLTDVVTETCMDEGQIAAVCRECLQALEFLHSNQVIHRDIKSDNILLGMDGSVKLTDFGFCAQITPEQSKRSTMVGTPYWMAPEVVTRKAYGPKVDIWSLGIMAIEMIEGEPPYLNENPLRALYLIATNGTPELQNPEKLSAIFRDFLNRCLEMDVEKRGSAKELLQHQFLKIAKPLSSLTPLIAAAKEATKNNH
log2 fold change [1]: 0.029 | log2 fold change [2]: -0.009 | log2 fold change [3]: -0.011 | log2 fold change [4]: 0.015 | log2 fold change [5]: -0.126

OSBPL6 isoform 5 (UniProt Q9BZF3)
Sequence of UniProt Q9BZF3 (Q9BZF3 whole entry, looked up): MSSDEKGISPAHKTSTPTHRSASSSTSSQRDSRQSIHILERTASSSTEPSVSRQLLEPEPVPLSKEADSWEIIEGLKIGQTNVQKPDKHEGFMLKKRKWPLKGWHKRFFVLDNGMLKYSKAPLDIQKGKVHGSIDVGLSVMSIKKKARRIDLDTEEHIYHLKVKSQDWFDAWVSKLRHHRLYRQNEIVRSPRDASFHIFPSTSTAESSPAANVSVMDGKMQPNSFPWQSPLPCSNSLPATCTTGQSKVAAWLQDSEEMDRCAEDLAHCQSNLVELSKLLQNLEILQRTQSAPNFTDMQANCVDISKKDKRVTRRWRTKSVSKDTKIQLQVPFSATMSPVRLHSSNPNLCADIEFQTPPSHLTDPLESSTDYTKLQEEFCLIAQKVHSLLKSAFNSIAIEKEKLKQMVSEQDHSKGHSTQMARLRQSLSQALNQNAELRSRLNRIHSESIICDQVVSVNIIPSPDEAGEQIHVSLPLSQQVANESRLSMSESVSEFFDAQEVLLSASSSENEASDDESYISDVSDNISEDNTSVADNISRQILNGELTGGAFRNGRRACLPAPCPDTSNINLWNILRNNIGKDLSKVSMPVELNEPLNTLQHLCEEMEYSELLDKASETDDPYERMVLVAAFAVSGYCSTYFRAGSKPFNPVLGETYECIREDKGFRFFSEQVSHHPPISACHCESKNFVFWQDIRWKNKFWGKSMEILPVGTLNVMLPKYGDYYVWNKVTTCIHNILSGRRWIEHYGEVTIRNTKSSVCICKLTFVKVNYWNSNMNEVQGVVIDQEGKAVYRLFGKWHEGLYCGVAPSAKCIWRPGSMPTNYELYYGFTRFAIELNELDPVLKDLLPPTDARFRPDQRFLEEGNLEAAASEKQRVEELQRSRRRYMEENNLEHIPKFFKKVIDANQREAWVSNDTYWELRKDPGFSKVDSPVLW
log2 fold change [1]: 0.014 | log2 fold change [2]: -0.023 | log2 fold change [3]: 0.02 | log2 fold change [4]: 0.023 | log2 fold change [5]: -0.087

NUP93 (UniProt Q8N1F7)
log2 fold change [1]: -0.054 | log2 fold change [2]: -0.017 | log2 fold change [3]: -0.006 | log2 fold change [4]: 0.007 | log2 fold change [5]: 0.031

MTA1 (UniProt Q13330)
log2 fold change [1]: 0.005 | log2 fold change [2]: -0.01 | log2 fold change [3]: 0.01 | log2 fold change [4]: 0.055 | log2 fold change [5]: 0.012

MTCH2 (UniProt Q9Y6C9)
log2 fold change [1]: 0.013 | log2 fold change [2]: 0.001 | log2 fold change [3]: -0.006 | log2 fold change [4]: -0.014 | log2 fold change [5]: -0.083

N4BP2 (UniProt Q86UW6)
log2 fold change [1]: 0.024 | log2 fold change [2]: 0.04 | log2 fold change [3]: 0.064 | log2 fold change [4]: -0.022 | log2 fold change [5]: -0.068

NSUN2 (UniProt Q08J23)
log2 fold change [1]: -0.016 | log2 fold change [2]: 0.011 | log2 fold change [3]: -0.009 | log2 fold change [4]: 0.021 | log2 fold change [5]: 0.019

NCAPH (UniProt Q15003)
Sequence of UniProt Q15003 (Q15003 whole entry, looked up): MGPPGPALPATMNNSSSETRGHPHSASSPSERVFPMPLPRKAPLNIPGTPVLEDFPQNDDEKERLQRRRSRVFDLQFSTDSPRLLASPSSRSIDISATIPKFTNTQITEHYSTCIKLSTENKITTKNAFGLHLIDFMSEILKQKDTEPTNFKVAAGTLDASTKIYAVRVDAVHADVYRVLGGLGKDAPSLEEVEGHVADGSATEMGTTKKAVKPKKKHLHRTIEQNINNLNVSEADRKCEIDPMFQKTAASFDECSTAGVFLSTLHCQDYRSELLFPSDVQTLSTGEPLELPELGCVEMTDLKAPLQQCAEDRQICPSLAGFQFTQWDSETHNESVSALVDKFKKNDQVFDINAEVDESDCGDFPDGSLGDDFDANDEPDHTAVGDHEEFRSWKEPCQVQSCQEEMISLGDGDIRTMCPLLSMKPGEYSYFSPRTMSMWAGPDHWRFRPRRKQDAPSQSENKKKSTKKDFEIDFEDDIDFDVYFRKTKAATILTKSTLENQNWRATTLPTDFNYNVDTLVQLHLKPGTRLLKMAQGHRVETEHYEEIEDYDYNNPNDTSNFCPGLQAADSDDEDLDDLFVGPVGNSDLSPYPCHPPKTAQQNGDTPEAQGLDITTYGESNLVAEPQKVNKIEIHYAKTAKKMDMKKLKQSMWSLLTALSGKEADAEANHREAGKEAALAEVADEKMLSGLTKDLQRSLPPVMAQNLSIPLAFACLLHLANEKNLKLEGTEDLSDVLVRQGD
log2 fold change [1]: -0.025 | log2 fold change [2]: 0.015 | log2 fold change [3]: 0.021 | log2 fold change [4]: -0.023 | log2 fold change [5]: 0.024

MYH6 (UniProt P13533)
log2 fold change [1]: -0.552 | log2 fold change [2]: 0.239

NAA35 (UniProt Q5VZE5)
log2 fold change [1]: 0.004 | log2 fold change [2]: 0.066 | log2 fold change [3]: -0.023 | log2 fold change [4]: -0.002 | log2 fold change [5]: 0.086

NUF2 (UniProt Q9BZD4)
Sequence of UniProt Q9BZD4 (Q9BZD4 whole entry, looked up): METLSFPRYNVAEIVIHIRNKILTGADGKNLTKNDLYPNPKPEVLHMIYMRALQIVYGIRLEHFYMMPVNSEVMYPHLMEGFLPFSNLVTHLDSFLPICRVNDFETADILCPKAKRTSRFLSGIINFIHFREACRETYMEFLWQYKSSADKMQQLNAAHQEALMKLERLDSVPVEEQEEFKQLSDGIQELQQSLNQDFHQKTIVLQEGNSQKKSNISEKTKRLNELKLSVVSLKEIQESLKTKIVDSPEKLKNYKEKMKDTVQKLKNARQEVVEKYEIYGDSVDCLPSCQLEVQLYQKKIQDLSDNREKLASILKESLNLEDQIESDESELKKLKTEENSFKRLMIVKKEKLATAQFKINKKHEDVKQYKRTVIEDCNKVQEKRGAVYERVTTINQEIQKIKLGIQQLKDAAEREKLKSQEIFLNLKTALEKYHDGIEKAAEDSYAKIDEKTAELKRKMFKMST
log2 fold change [1]: -0.03 | log2 fold change [2]: 0.008 | log2 fold change [3]: 0.018 | log2 fold change [4]: 0.007 | log2 fold change [5]: 0.016

NUMB (UniProt P49757)
Sequence of UniProt P49757 (P49757 whole entry, looked up): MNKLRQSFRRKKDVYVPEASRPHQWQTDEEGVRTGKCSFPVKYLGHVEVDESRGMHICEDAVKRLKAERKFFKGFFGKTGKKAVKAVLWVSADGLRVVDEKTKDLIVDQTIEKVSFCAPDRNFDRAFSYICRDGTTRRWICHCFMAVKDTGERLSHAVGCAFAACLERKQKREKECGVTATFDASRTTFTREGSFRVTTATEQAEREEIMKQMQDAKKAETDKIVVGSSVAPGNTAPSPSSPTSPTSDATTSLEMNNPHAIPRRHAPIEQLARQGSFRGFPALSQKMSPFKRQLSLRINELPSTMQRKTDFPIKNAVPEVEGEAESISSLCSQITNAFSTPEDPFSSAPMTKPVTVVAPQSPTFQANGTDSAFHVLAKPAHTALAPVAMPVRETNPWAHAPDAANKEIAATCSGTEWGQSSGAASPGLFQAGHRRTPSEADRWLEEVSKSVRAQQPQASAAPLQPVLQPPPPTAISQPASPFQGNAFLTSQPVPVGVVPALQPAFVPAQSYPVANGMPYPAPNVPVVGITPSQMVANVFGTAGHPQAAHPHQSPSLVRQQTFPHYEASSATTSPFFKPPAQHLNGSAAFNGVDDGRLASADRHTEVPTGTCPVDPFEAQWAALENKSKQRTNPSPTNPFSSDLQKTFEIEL
log2 fold change [1]: 0.001 | log2 fold change [2]: 0.034 | log2 fold change [3]: 0.009 | log2 fold change [4]: 0.004 | log2 fold change [5]: -0.032

NFKBIE (UniProt O00221)
log2 fold change [1]: -0.014 | log2 fold change [2]: -0.068 | log2 fold change [3]: 0.033 | log2 fold change [4]: 0.081 | log2 fold change [5]: -0.087

NDC1 (UniProt Q9BTX1)
log2 fold change [1]: 0.001 | log2 fold change [2]: -0.055 | log2 fold change [3]: 0.003 | log2 fold change [4]: 0.02 | log2 fold change [5]: -0.172

PANK1 (UniProt Q8TE04)
log2 fold change [1]: -0.071 | log2 fold change [2]: -0.056 | log2 fold change [3]: 0.178 | log2 fold change [4]: -0.077 | log2 fold change [5]: 0.076

NAA38 isoform 2 (UniProt Q9BRA0)
log2 fold change [1]: -0.002 | log2 fold change [2]: 0.02 | log2 fold change [3]: 0.063 | log2 fold change [4]: -0.005 | log2 fold change [5]: -0.344 (active)

N6AMT1 (UniProt Q9Y5N5)
Sequence of UniProt Q9Y5N5 (Q9Y5N5 whole entry, looked up, one chain of several): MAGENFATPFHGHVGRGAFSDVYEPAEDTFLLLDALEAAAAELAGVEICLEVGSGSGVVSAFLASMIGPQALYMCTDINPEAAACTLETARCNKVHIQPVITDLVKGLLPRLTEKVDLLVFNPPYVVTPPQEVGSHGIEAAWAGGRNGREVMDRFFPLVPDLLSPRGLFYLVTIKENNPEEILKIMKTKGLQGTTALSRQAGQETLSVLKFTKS
log2 fold change [1]: -0.046 | log2 fold change [2]: -0.086 | log2 fold change [3]: -0.046 | log2 fold change [4]: -0.011 | log2 fold change [5]: 0.052

NOSTRIN (UniProt Q8IVI9)
log2 fold change [1]: -0.061 | log2 fold change [2]: 0.039 | log2 fold change [3]: 0.017 | log2 fold change [4]: -0.092 | log2 fold change [5]: 0.017

MT-ND1 (UniProt P03886)
Sequence of UniProt P03886 (P03886 whole entry, looked up): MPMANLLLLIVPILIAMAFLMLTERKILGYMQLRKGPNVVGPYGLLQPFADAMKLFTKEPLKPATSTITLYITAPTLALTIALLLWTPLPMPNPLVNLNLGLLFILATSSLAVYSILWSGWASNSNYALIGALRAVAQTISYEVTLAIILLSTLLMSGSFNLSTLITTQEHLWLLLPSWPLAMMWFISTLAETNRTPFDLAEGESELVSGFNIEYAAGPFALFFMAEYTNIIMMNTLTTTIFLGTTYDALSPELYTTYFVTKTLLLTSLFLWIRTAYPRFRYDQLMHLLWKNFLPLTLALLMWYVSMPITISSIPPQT
log2 fold change [1]: -0.057 | log2 fold change [2]: -0.098 | log2 fold change [3]: -0.055 | log2 fold change [4]: -0.077 | log2 fold change [5]: -0.039

NFATC1 (UniProt O95644)
log2 fold change [1]: -0.006 | log2 fold change [2]: 0.047 | log2 fold change [3]: -0.017 | log2 fold change [4]: 0.003 | log2 fold change [5]: -0.127

NAP1L5 (UniProt Q96NT1)
log2 fold change [1]: 0.082 | log2 fold change [2]: -0.023 | log2 fold change [3]: -0.028 | log2 fold change [4]: -0.082 | log2 fold change [5]: 0.304

NIPSNAP3A (UniProt Q9UFN0)
Sequence of UniProt Q9UFN0 (Q9UFN0 whole entry, looked up): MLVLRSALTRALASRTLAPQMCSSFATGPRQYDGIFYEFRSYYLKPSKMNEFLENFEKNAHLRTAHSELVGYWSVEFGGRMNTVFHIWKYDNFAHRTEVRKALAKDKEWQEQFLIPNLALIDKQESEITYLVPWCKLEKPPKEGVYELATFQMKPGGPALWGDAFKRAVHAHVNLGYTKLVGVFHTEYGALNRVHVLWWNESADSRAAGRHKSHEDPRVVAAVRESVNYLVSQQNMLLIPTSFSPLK
log2 fold change [1]: 0.083 | log2 fold change [2]: -0.037 | log2 fold change [3]: -0.013 | log2 fold change [4]: -0.036 | log2 fold change [5]: 0.322 (active)

MRPS18A isoform 2 (UniProt Q9NVS2)
log2 fold change [1]: 0.005 | log2 fold change [2]: -0.101 | log2 fold change [3]: 0.054 | log2 fold change [4]: 0.066 | log2 fold change [5]: 0.2

NFATC4 isoform 2 (UniProt Q14934)
Sequence of UniProt Q14934 (Q14934 whole entry, looked up): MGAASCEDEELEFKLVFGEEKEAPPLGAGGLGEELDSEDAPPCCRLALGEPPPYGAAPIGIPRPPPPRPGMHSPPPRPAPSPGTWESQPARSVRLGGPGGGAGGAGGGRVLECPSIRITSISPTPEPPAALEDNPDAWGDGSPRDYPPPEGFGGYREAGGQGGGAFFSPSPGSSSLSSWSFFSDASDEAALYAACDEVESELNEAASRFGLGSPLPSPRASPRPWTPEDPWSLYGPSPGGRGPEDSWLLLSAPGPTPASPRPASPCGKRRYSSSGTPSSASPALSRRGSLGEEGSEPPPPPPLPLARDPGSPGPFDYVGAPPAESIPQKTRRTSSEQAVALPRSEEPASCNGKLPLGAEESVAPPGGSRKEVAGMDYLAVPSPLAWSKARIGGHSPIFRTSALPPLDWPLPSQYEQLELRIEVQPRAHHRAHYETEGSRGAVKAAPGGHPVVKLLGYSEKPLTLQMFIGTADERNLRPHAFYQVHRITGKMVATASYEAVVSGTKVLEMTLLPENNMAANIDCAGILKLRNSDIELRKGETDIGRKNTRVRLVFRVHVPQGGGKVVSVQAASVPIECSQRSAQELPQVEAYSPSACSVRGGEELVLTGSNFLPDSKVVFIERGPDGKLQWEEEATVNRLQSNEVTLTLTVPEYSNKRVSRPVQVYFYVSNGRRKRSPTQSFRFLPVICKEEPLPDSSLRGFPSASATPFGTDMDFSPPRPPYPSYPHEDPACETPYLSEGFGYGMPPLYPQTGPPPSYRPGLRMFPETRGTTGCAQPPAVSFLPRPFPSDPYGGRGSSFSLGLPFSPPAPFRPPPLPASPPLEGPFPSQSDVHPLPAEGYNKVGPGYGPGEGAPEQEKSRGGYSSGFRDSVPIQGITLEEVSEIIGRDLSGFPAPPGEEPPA
log2 fold change [1]: -0.077 | log2 fold change [2]: 0.015 | log2 fold change [3]: 0 | log2 fold change [4]: -0.112 | log2 fold change [5]: -0.197
